An excerpt weighted towards active compounds, which were near 3.5% of everything screened.
BoNT A protease = BoNT/A light chain protease inhibitors, primary screen, biochemical, flow cytometry, MLPCN library; multiplex microsphere protease substrate cleavage; inhibition, % at 10 µM; AID 588499, 2011; 360,000 compounds, 0.17% hits; Botulinum neurotoxin type A light chain protease (Clostridium botulinum A str. ATCC 3502); note: plate controls were buffer without enzyme for full effect and enzyme alone for no effect
Anthrax LF inh2 = Bacillus anthracis LF protease inhibitors, primary screen, biochemical, multiplex microsphere, MLPCN library; Lethal factor (Bacillus anthracis), P15917; multiplex microsphere protease cleavage assay; inhibition, % at 10 µM; 360,000 compounds, 0.12% hits; note: plate controls were buffer without enzyme for full effect and enzyme alone for no effect
Target sequence (P15917 whole entry, looked up): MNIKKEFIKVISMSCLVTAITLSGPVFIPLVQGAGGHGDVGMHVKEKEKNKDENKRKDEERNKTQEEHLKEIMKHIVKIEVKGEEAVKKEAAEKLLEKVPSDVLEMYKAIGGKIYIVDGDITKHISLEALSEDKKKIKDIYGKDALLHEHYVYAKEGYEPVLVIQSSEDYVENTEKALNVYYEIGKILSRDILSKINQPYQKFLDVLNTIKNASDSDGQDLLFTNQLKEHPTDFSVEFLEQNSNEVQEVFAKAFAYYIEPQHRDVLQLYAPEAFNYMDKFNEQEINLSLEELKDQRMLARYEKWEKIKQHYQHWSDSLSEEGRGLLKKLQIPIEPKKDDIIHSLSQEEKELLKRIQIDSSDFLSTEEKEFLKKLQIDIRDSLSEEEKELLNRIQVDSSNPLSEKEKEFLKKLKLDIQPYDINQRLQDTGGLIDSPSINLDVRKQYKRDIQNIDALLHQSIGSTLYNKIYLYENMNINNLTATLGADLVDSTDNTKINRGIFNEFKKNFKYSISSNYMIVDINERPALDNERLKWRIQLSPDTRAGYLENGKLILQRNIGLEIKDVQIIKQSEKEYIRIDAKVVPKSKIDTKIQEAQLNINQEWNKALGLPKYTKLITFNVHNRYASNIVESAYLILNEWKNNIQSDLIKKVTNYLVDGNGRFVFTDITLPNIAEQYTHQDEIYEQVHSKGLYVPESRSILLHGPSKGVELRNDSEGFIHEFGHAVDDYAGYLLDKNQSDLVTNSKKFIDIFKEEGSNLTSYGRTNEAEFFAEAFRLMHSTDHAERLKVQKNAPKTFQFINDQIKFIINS
BoNT F protease = BoNT/F light chain protease inhibitors, primary screen, biochemical, flow cytometry, MLPCN library. Botulinum neurotoxin type F light chain protease (Clostridium botulinum). Multiplex microsphere protease cleavage assay. inhibition, % at 10 µM. 360,000 compounds, 0.22% hits. AID 588497, 2011; in the data active = inhibition above about 35%, passing the limit was not always enough; inconclusive = no clear call, values can overlap the other calls; note: plate controls were buffer without enzyme for full effect and enzyme alone for no effect
Autofluor counter = flagged as autofluorescent in microsphere protease counterscreen; 360,000 compounds, 3.1% hits; fluorescence intensity (test concentration not listed); compound autofluorescence counterscreen, microsphere flow cytometry; hits give high values; AID 624483; in the data active = fluorescence intensity above about 16000; inconclusive = no clear call, values can overlap the other calls
* = called active by the depositor; ? = inconclusive. Cut-off read from the data, not from the text of the source, unless noted: active = inhibition above about 30%; inconclusive = no clear call, values can overlap the other calls; inactive = below that.

SMILES	BoNT A protease	Anthrax LF inh2	BoNT F protease	Autofluor counter
CN(C)c1ccc(-c2nnc(-c3ccccc3F)o2)cc1	-2	-6	?	4280
NC(=O)C1CCN(CCC(=O)Nc2ccc(Br)cc2)CC1	0	-3	-1	23853*
Cc1oc(-c2ccccc2Cl)nc1CSCC(=O)N1CCCC1	1	1	4	22629*
CCCCCOC(=O)C(C)Sc1n[nH]c(=O)[nH]c1=O (configuration not stated)	0	-2	0	2240
CC(C)(C)C(=O)NC1(C(F)(F)F)N=C2SCCN2C1=O (configuration not stated)	0	3	-9	3282
CC1(N=Cc2cc(Cl)ccc2O)COP(=O)(NC2CCCC2)OC1 (configuration not stated)	0	-3	-1	3805
Cc1ccc(S(=O)(=O)N2CCN(S(=O)(=O)c3ccc(C)cc3)C3OCCOC32)cc1 (configuration not stated)	-2	-1	-2	16671*
COc1ccc(CN2CCN(C(=O)Cn3ncn4cccc4c3=O)CC2)c(OC)c1OC	0	-4	-2	5904
CC(C)(C)C1CCc2onc(C(=O)NCc3ccc(F)cc3)c2C1 (configuration not stated)	1	0	0	22455*
COc1ccccc1NC(=O)CN(C)S(=O)(=O)c1cccc2cccnc12	1	0	5	5180
CC1(C)CC(=O)CC(C2(O)C(=O)N(Cc3ccccc3)c3ccccc32)O1 (configuration not stated)	0	-3	-4	5390
C=CCOc1ccc(/C=C2\SC(=S)N(NS(=O)(=O)c3ccc(C)cc3)C2=O)cc1	3	-16	?	4370
Cc1cc(=O)[nH]c(SCc2nnc(-c3ccccc3)o2)n1	0	-1	-4	3015
COc1ccc2cc(C(c3nnnn3Cc3ccccc3)N3CCCCCC3)c(=O)[nH]c2c1 (configuration not stated)	0	1	0	18165*
Cn1c(=O)c(N)c2c3c(c(Br)ccc31)C(=O)c1ccccc1-2	38*	19	-1	3760
COc1cc(Cl)cc(C2NC(=O)NC(C)=C2C(C)=O)c1OCC(=O)O (configuration not stated)	-3	-4	-4	16937*
CCCc1cc(=O)oc2cc(C)cc(OCC(=O)N3CCC(C(=O)O)CC3)c12	-1	-7	-10	4237
CCN(CC)S(=O)(=O)c1ccc(C(=O)Nc2cc(S(=O)(=O)N3CCOCC3)ccc2N2CCN(C)CC2)cc1	0	-6	-2	3121
CCC(C)(C)n1nnnc1C(c1cc2cc(OC)c(OC)cc2[nH]c1=O)N1CCc2ccccc21 (configuration not stated)	-4	2	-6	24005*
COc1ccc(C(O)P(=O)(OC2CCCCC2)c2ccc(N(C)C)cc2)cc1OC (configuration not stated)	0	-1	-1	22879*
C=CCN=C(NC#N)SCCc1ccccc1	-3	-7	-5	20089*
CC(C)(C)c1ccc(-c2nnc(SCC(=O)O)n2N)cc1	2	-2	3	22213*
CC1Cc2ccccc2N1C(=O)CN1CCCCC1 (configuration not stated)	1	-7	-17	3845
Nn1c(SCC(=O)NCCCc2ccccc2)nnc1-c1cccnc1	1	-1	0	6430
CCOc1ccc(-c2nn(-c3ccccc3)cc2/C=C2\SC(=S)N(Cc3ccco3)C2=O)cc1	37*	14	6	2009
SMILES	BoNT A protease	Anthrax LF inh2	BoNT F protease	Autofluor counter
Cc1ccc(Cn2c(-n3nc(C)cc3C)nc3c2c(=O)[nH]c(=O)n3C)cc1	3	-5	3	22348*
O=C(CC(NC(=O)c1ccccc1Cl)c1ccccc1)Nc1ccc2c(c1)OCO2 (configuration not stated)	1	0	0	20052*
Cn1c(=O)n(C)c2cc([N+](=O)[O-])c(N3CCN(S(=O)(=O)c4ccc(C(C)(C)C)cc4)CC3)cc21	0	-4	-2	11660
COCCC(=O)N1CCC(Oc2ccc(C(=O)NCCC3=CCCCC3)cc2)CC1	1	-2	1	5095
CCN1C(=O)c2ccccc2Sc2ccc(C(=O)N3CCC4(CC3)OCCO4)cc21	1	4	6	7469
O=C(O)CCC(=O)N1CCc2cc(S(=O)(=O)NC3CCCC3)ccc21	-2	2	-3	21391*
Cc1ccc(C(=O)NCCNc2ccc(Cl)cc2[N+](=O)[O-])o1	?	-3	-4	22948*
CC(C)(C)NCC(O)COc1c(F)cc(Br)cc1F (configuration not stated)	2	1	2	22894*
CCn1c(SCC(=O)N/N=C/C=C\c2ccccc2[N+](=O)[O-])nnc1-c1ccccc1	-1	-3	-2	16357*
O=C(NCc1cccs1)C1CCCN1S(=O)(=O)c1ccccc1F (configuration not stated)	?	-3	0	19819*
O=C(CCSc1nccn1Cc1ccccc1)N1CCOCC1	6	-6	7	20488*
O=C(NCc1ccc(F)cc1)c1cc(S(=O)(=O)N2CCOCC2)ccc1F	?	0	7	21187*
OC(c1ccccn1)C(O)c1ccccn1 (configuration not stated)	-1	-6	-4	3960
CCOC(CCn1c(SCC(=O)NC2CCCC2)nc2ccccc2c1=O)OCC	0	-2	-2	5662
CC(NC(=O)c1cccc(Cn2cc([N+](=O)[O-])cn2)c1)c1ccc(C(C)(C)C)cc1 (configuration not stated)	-1	0	-3	19892*
Cc1cccn2cc(-c3ccccc3)nc12	0	0	-5	2474
O=C(NCc1ccc2c(c1)OCO2)c1cccc(Cl)c1	0	-1	15	4708
NC(=O)C1CCN(c2ccc(C(F)(F)F)cc2[N+](=O)[O-])CC1	4	-5	3	21870*
O=C(Cn1cccc1)Nc1ccc(OC(F)(F)F)cc1	4	1	4	21063*
OC(CNCCc1ccc(Cl)cc1)COc1cc(Cl)ccc1Cl (configuration not stated)	-3	4	-34	3977
CCc1ccccc1NC(=O)C1CCCC1	1	-3	?	3684
COc1ccc(NC(=O)CCNC(=O)c2ccccc2Cl)cc1S(=O)(=O)N1CCCCC1	1	2	12	3750
Fc1ccccc1CCNc1c2c(nc3ncnn13)CCCC2	0	-6	-7	4110
CCOCCCNC(=O)CCNC(=O)c1cc(OC)c(OC)c(OC)c1	-1	-4	-3	20238*
O=c1ncn(-c2ccc(F)cc2)c2ncccc12	?	-3	-2	20412*
O=[N+]([O-])c1nn(-c2cccc(Cl)c2)n(O)c1=NCc1cccnc1	3	1	35*	2385
CCOC(=O)c1c(C)c(C(=O)NC(C)COC)c(C)n1CC (configuration not stated)	0	-2	-5	10631
CCO/C(C)=N/Oc1cc(OC)cc(OC)c1	0	6	-3	5225

Source: PubChem BioAssay
